Among the data in PubChem BioAssay AID1347383 (Zoeller Lab, School of Medicine, Boston University, 2020) are outcome values, retold here.

The source made the active and inactive calls.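 The calls were made as follows: active = cell survival after UV exposure 2 SD above solvent-only control wells at 10 µM, confirmed on one or two repeats; inactive = the rest.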

A short description of the experiment: protection of CHO cells from pyrene-fatty acid UV killing, primary screen, phospholipid biosynthesis inhibitor project, ZR-82 cells, Analyticon library, screen 2 (AID 1347383).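 Also: survival reflects blocked phospholipid synthesis cutting uptake of the phototoxic fatty acid; compound and fatty acid exposure 3 h then viability read next day.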 Particulars: ZR-82 CHO cells, CellTiter Blue, at 10 µM; peroxisome-deficient CHO-K1 variant, with DGAT-1, DGAT-2 and ACAT inhibitors unless noted. For orientation: Resazurin is reduced to fluorescent resorufin, in cell work by metabolically active cells.
For the molecule `CC[C@H]1CN2CC[C@H]1C[C@H]2[C@H](O)c1ccnc2ccc(OC)cc12`, the molecule was called inactive. The result for `C/C=C(\C)[C@H](O)[C@H](C)/C=C(C)/C=C/C/C(C)=C/Cc1[nH]c(OC)c(OC)c(=O)c1C` reads “inactive”; that for `CO[C@H]1[C@H](O)[C@H](O[C@H]2CC[C@]3(C=O)C4CC[C@]5(C)[C@H](C6=CC(=O)OC6)CC[C@]5(O)C4CC[C@@H]3C2)O[C@@H](C)[C@@H]1O` (some centres not stated), “inactive”. Then `C[C@]12CC[C@H](O)CC1=CC[C@@H]1C2CC[C@]2(C)[C@@H](C3=CC(=O)OC3)CC[C@]12O` (some centres not stated), with “inactive”; and `CC(=O)O[C@H]1C(=O)[C@]2(C)C(O)C[C@H]3OC[C@@]3(OC(C)=O)[C@H]2[C@H](OC(=O)c2ccccc2)[C@]2(O)C[C@H](O)C(C)=C1C2(C)C` (some centres not stated), with “inactive”.

In the case of `CCC1CC2CN3CCc4c([nH]c5ccccc45)C(C(=O)OC)(C2)C13` (configuration not stated), the call was inactive. Then `CC(C)(C)C1(O)C[C@@H]2OC(=O)C[C@@]23C(=O)O[C@@H]2OC(=O)[C@@H](O)[C@]213` (some centres not stated), with “inactive”. Then `COc1ccc([C@@]23CC[C@H](O)C[C@@H]2N(C)CC3)cc1OC`, with “inactive”; and `C[C@@]1(C(=O)O)CC[C@]2(C)CC[C@]3(C)C4=CC(=O)c5cc(O)c(O)cc5[C@]4(C)CC[C@@]3(C)[C@@H]2C1`, with “inactive”. Then `COc1ccc2c3c([nH]c2c1)C(C)=NCC3`, with “inactive [setting not given]”.

With `CC(C)C(=O)O[C@H]1[C@@H]2[C@H](C)C(=O)O[C@@H]2C[C@@H](C)[C@@H]2C=CC(=O)[C@]21C`, the molecule was called inactive.

On to `CC1(C)C=Cc2c(ccc3c4c([nH]c23)C(C)(C)C2CC35CCCN3C(=O)C2(C4)NC5=O)O1` (configuration not stated), for which the molecule was called inactive.

On to `C=CC(C)(C)c1cc2c(O)c3c(c(C(C)(C)C=C)c2oc1=O)OC(C)(C)C=C3`, for which the call was inactive. Take `COC1CC(O[C@H]2CC[C@]3(C)C4CC[C@]5(C)[C@@H](C6=CC(=O)OC6)CC[C@]5(O)[C@@H]4CC[C@]3(O)C2)OC(C)C1O` (some centres not stated): the molecule was classed as inactive.

For `CC(C)=CCOc1c2occc2cc2ccc(=O)oc12`, the outcome is “inactive [setting not given]”. The result for `COc1cc(C2c3cc4c(c(O)c3CC3COC(=O)C32)OCO4)cc(OC)c1O` (configuration not stated) reads “inactive [setting not given]”; that for `C/C=C1/CN2C3CC1C(CO)C2Cc1c3[nH]c2ccccc12` (configuration not stated), “inactive”; that for `COc1ccc(CC2C(=O)OCC2Cc2ccc3c(c2)OCO3)cc1OC` (configuration not stated), “inactive”. Then `CO[C@H]1[C@H](O)[C@H](O[C@H]2CC[C@]3(C)C4CC[C@]5(C)[C@H](C6=CC(=O)OC6)CC[C@]5(O)C4CC[C@@H]3C2)O[C@@H](C)[C@@H]1O` (some centres not stated), with “inactive”; and `COc1cc2c(cc1OC)[C@@]13CCN4CC5=CCO[C@H]6CC(=O)N2[C@H]1[C@H]6[C@H]5C[C@H]43`, with “inactive [setting not given]”. Then `CC1=CC2/C=C(\C)CCC(O)C(O)/C=C/C(=O)C23C(=O)NC(CC(C)C)C3C1C` (configuration not stated), with “inactive”.

Consider `COc1ccc([C@@]23CC[C@@H](O)C[C@@H]2N(C)CC3)cc1OC`, for which the molecule was called inactive.

For `CCC1C2CC3C4N(C)c5ccccc5C45CC(C2C5O)N3C1O` (configuration not stated), the outcome is “inactive [setting not given]”.

In the case of `CC(C)[C@@H](C)/C=C/[C@@H](C)[C@H]1CC[C@@H]2[C@]1(C)CCC1[C@]23C=C[C@]2(C[C@@H](O)CC[C@]12C)OO3` (some centres not stated), the result was inactive. Then `CO[C@H]1C[C@H](O[C@H]2CC[C@]3(CO)[C@H]4CC[C@]5(C)[C@@H](C6=CC(=O)OC6)CC[C@]5(O)[C@@H]4CC[C@]3(O)C2)O[C@H](C)[C@H]1O`, with “inactive”; and `CC1(C)C=C2C(=O)C(C)(C)C(=O)C(C)(C)C2(O)OO1` (configuration not stated), with “inactive”; and `C[C@H]1O[C@@H](O[C@H]2CC[C@]3(C=O)C4CC[C@]5(C)[C@@H](C6=CC(=O)OC6)CC[C@]5(O)[C@@H]4CC[C@]3(O)C2)C[C@@H](O)[C@@H]1O` (some centres not stated), with “inactive”.
